Screening results (PubChem BioAssay)
Many of the other results were omitted from the sample, so hits are more common in it than they were.
GIRK2 activator = GIRK2 channel activators by thallium flux | activation (% efficacy), % for hits at 37.5 µM | HEK293 GIRK2/NPY4 cells, thallium flux fluorescence | AID 1259324 | 34,000 tested, under 10 active;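 active means primary screen hit, no activity in plain HEK293 cells, and in GIRK2-only cells above 5% efficacy rising with concentration; inactive means the rest, including fluorescent compounds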;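 further: efficacy is normalized control-subtracted fluorescence 15 s after thallium addition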
AMPAR-TARP mod = GluA2-stargazin AMPA receptor complex modulation. calls only at 30 µM. O88602+P19491. AID 1259245. 40,000 tested, 3.5% active. HEK293 GluA2+stargazin, membrane potential dye (FDSS), glutamate EC50; hits were called plate by plate, in both directions;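 active means any of four per-well response measures lying three or more SD from its plate-wide compound average, in either direction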
Target sequence (O88602 whole entry, looked up): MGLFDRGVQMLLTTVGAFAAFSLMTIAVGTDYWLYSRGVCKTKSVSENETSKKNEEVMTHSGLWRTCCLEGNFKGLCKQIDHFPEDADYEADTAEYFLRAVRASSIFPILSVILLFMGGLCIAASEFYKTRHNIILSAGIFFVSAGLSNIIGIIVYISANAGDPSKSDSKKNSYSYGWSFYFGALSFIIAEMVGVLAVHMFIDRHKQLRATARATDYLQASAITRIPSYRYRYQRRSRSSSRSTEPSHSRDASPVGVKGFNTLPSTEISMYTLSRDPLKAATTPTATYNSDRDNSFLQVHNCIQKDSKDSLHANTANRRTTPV
Target sequence (P19491 whole entry, looked up): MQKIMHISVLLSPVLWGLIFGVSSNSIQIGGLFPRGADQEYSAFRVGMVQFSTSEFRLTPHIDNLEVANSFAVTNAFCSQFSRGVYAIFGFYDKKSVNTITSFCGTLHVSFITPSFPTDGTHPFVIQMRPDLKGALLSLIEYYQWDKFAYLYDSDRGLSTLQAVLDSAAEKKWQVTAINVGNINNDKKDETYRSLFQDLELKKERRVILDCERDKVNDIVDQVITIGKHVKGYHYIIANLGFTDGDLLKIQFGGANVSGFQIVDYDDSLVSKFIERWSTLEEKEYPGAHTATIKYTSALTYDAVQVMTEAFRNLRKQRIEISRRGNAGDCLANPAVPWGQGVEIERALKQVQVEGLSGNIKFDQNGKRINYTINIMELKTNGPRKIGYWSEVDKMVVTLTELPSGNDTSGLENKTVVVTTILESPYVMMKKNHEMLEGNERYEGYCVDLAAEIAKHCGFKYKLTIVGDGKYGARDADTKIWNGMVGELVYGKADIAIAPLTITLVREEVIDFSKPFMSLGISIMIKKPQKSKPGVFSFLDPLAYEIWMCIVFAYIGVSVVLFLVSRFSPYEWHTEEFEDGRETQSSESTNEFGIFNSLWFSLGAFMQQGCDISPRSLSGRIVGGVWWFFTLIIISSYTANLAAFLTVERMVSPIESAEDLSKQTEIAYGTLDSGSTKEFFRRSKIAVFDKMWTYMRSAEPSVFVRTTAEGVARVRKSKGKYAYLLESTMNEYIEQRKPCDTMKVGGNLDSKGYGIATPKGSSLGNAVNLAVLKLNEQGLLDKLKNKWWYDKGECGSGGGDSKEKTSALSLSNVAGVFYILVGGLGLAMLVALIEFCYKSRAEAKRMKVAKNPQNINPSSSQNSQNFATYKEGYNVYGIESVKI
* = called active by the depositor; i = inactive; x = no result shown; + = active, no number; ! = not confirmed by another sample.

SMILES | GIRK2 activator | AMPAR-TARP mod
Cc1cccc(C(=O)N2CCN(c3nc(C)cc(N4CCCCC4)n3)CC2)c1 | x | +
COc1ccc(C)cc1NC(=O)N1CCN(c2ccc(Nc3ccccn3)nn2)CC1 | i | i
Cc1ccc2nc(N(CCN3CCOCC3)C(=O)c3ccnn3C)sc2c1 | i | i
Cc1cc(C)cc(OCC(O)CN2CCN(Cc3ccc4c(c3)OCO4)CC2)c1 (centres undefined) | x | i
Cc1c(Cl)cccc1S(=O)(=O)NCC(O)c1ccc(C(F)(F)F)cc1 (centres undefined) | i | +
O=C(NC1CCCCC1)N(CCCO)CC(O)Cn1c2ccccc2c2ccccc21 (centres undefined) | i | i
COC(=O)N1CCC(CNC(=O)C(=O)NCCc2ccccc2)CC1 | i | i
O=S(=O)(NCCOc1ccc(-c2ccc(F)cc2)nn1)c1ccc(Cl)s1 | i | i
Cc1ccc(C)c(Cn2cc(C(=O)Nc3ccccc3Cl)ccc2=O)c1 | i | i
COc1ccc(CNC(=O)c2ccc(NC(=O)Cn3c(C)cc(C)c(C#N)c3=O)cc2)c(OC)c1 | i | +!
CCOc1cn(-c2ccc(F)cc2)nc1C(=O)N1CC(C)CC(C)C1 (centres undefined) | i | +
CC(O)CNc1nc2c(c(=O)[nH]c(=O)n2C)n1CC(O)COc1ccc(Cl)cc1 (centres undefined) | x | i
COc1cccc2cc(C(=O)Nc3nnc(-c4cc(C)nn4C)o3)oc12 | i | +
C=CCN1C(=O)/C(=C\C=C2/SCCN2C)SC1=S | x | +
COC(=O)Cn1c(-c2ccccc2)cn2c3c(=O)n(C)c(=O)n(C)c3nc12 | i | +
C=C(C)Cn1c(=O)c2c(nc3n(-c4cc(OC)ccc4OC)c(-c4ccccc4)cn23)n(C)c1=O | i | +
CCNc1cc(NCCNC(=O)c2ncccn2)nc(C)n1 | i | +
Cc1ccc(-n2c(C)cn3c4c(=O)n(CC(=O)C(C)(C)C)c(=O)n(C)c4nc23)c(C)c1 | x | i
O=C(Cc1cccc2ccccc12)N1CCN(c2ccc3nncn3n2)CC1 | i | i
O=C(NCc1cccnc1)C(=O)Nc1cccc(C(F)(F)F)c1 | x | i
CC(=O)Nc1ccc2c(c1)CC(=O)N2C | x | i
Cc1ccc(-n2c(-c3ccccc3)cn3c4c(=O)n(CCN5CCOCC5)c(=O)n(C)c4nc23)cc1 | x | i
Cc1cc(N(C)C)nc(NCCNC(=O)Nc2ccc(C)c(C)c2)n1 | i | i
Cc1cccc2sc(N(CCN3CCOCC3)C(=O)c3ccc([N+](=O)[O-])o3)nc12 | i | +
COc1ccc(OC)c(-n2c(C)cn3c4c(=O)n(CCN5CCOCC5)c(=O)n(C)c4nc23)c1 | x | i
SMILES | GIRK2 activator | AMPAR-TARP mod
CCCn1c(-c2ccc(OC)cc2)nc2c(c(=O)c3ccccc3n2C)c1=O | x | i
Nc1nc2ccc(S(=O)(=O)N3CCCCC3)cc2s1 | i | +
COc1ccc(CCNC(=O)CC2CCCCN2S(=O)(=O)c2ccc(OC)cc2)cc1 (centres undefined) | x | i
CCOC(=O)NCc1nc2ccccc2n1Cc1ccccc1F | i | +
CCCCN1CC(c2nc3ccccc3n2CCOc2cccc(C)c2)CC1=O (centres undefined) | x | +
CC(C)(C)N1CC(c2nc3ccccc3n2Cc2c(F)cccc2Cl)CC1=O (centres undefined) | x | +
Cc1cc(C)cc(OCCNC(=O)c2cccs2)c1 | i | i
Cc1nc2c(ccc3nc(NC(=O)CCCS(=O)(=O)c4ccccc4)sc32)s1 | i | +
COc1ccc(CCNC(=O)COc2ccc(C(C)C)c(C)c2)cc1OC | i | +
COc1ccccc1CNC(=O)Cc1csc(NC(=O)c2ccc[nH]c2=O)n1 | i | i
O=C(Cn1nc(-n2cccn2)ccc1=O)Nc1cc(C(F)(F)F)ccc1Cl | i | i
COc1ccc(Cl)cc1NC(=O)NCC(O)Cc1ccccc1 (centres undefined) | i | +
O=C(CCCS(=O)(=O)c1ccccc1)Nc1ccccc1Oc1ccccc1 | i | i
Cc1ccc(N2CCCS2(=O)=O)cc1NC(=O)Nc1ccc(Cl)c(Cl)c1 | i | i
COc1ccc(S(=O)(=O)NCC(O)c2ccc(C(F)(F)F)cc2)cc1Cl (centres undefined) | x | +
CC(C(=O)Nc1cccc(Br)c1)N1C(=O)c2ccccc2S1(=O)=O (centres undefined) | i | +
O=C(NCC1(c2cccs2)CC1)Nc1cccc(C(F)(F)F)c1 | i | i
CS(=O)(=O)N1CCCC1C(=O)Nc1sc2c(c1C(N)=O)CCC2 (centres undefined) | i | i
COc1cc(OC)c(NC(=O)CSc2nccc(N3CCc4ccccc4C3)n2)cc1Cl | i | x
COc1ccc(NC(=O)CCc2csc(NS(=O)(=O)c3ccccc3)n2)cc1OC | i | i
Cc1cccc(-n2c(C)c(C)n3c4c(=O)n(CC(=O)C(C)(C)C)c(=O)n(C)c4nc23)c1C | x | i
Cc1ccc(-n2nnc3c(N4CCN(C(=O)Cc5cccc(C)c5)CC4)ncnc32)cc1 | x | i
Cc1nnc(C2CCN(CC(=O)N3CCc4ccccc43)CC2)s1 | i | i
COc1ccc(S(=O)(=O)/C(C#N)=C/N2CCN(c3cccc(Cl)c3)CC2)cc1 | i | i
Cc1cc(C)cc(NC(=O)N2CCC3(CC2)NC(=O)N(Cc2ccc(Cl)cc2)C3=O)c1 | i | i
SMILES | GIRK2 activator | AMPAR-TARP mod
CC(NC(=O)C(=O)c1c[nH]c2ccccc12)c1ccccc1 (centres undefined) | x | +
CCCCN1C(SCC(=O)N2CCC(C)CC2)=NS(=O)(=O)c2ccccc21 | x | i
COc1ccc(S(=O)(=O)CCC(=O)N(CCN(C)C)c2nc3ccc([N+](=O)[O-])cc3s2)cc1 | x | +
O=C(C1COCC(=O)N1Cc1ccccc1)N1CCN(c2ccc(F)cc2)CC1 (centres undefined) | i | i
O=C(Cc1ccc(F)cc1)NCCC(O)c1ccccc1 (centres undefined) | i | i
CCOCCn1c(N2CCN(CC)CC2)nc2c1c(=O)[nH]c(=O)n2C | x | i
COc1ccc(-n2nnnc2SCCC(=O)Nc2nccs2)cc1 | i | i
COc1ccccc1NC(=O)CN1CCC(c2nnc(-c3ccco3)o2)CC1 | i | i
Cc1ccc(NC(=O)CCSc2ccccc2)cc1N1CCCCC1=O | i | +
COc1ccc(OCCCN2C(=O)C3(OCCCO3)c3cccc(C)c32)cc1 | i | +!
Cc1cccc2sc(NC(=O)c3cc(=O)c(OCc4ccc(F)cc4)co3)nc12 | i | i
Cc1ccc(-c2nc(CSc3n[nH]c(=O)c4cc(-c5ccco5)nn34)c(C)o2)cc1 | i | x
Cc1cc(-c2nnc(NC(=O)c3ccc(S(C)(=O)=O)cc3)o2)nn1C | i | i
CN(C)S(=O)(=O)c1ccc(C(=O)N2CCC(c3cccs3)CC2)cc1 | i | i
COC(=O)Cc1c(C)c2ccc(OCC(=O)c3ccc(F)cc3)cc2oc1=O | x | +
COc1cccc(N(C(=O)C(F)(F)F)C2C=CS(=O)(=O)C2)c1 (centres undefined) | i | i
CS(=O)(=O)N1CCCSCC1CN1CCOCC1 (centres undefined) | i | x
CCC(=O)N1c2ccccc2NC2=C(C(=O)CC(C)(C)C2)C1c1ccc(OCc2ccccc2)cc1 (centres undefined) | x | +
COc1ccccc1NC(=O)CSc1ccc(-c2cc(OC)c(OC)c(OC)c2)nn1 | i | i
COCCn1c(N)c(S(=O)(=O)c2ccc(Cl)cc2)c2nc3ccccc3nc21 | i | i
